# Experimental data: the supplement of paper PMC10849652
# Targets with a hit are over-represented here; the source holds about 8,800 in all. About 0.5% of all pairs of compound and target were hits. Unmarked numbers belong to inactive results.
# What was measured:
# Test in all cases: log2 fold change, soluble protein after heating vs DMSO (PISA); higher = thermal stabilisation; K562 lysate, 10 uM; active = over 0.2 and 3.5 SD of the protein, either way, in both replicates (recomputed)
# nilotinib = compound: Cc1cn(-c2cc(NC(=O)c3ccc(C)c(Nc4nccc(-c5cccnc5)n4)c3)cc(C(F)(F)F)c2)cn1 [nilotinib]
# Outline: (§1)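 Dounce homogenisation of K562 pellets in PBS pH 7.4 with 1 mM MgCl2 produced a crude extract, used at 1 mg/mL protein. Exposure to 10 μM compound lasted 30 min, and aliquots were then heated for 3 min across 48°C-58°C, pooled and brought to 0.5% NP-40 at 4°C. The supernatant after 21,000xg for 90 min was quantified by TMTpro 16plex LC-MS/MS with channel sums equalised. Duplicate values are given as log-two fold change in thermal stability relative to solvent controls.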
# [1] = compound: Cc1nc(Nc2n[nH]c3c2CN(C(=O)N[C@H](CN(C)C)c2ccccc2)C3(C)C)c2sccc2n1
# Outline: as §1
# dasatinib = compound: Cc1nc(Nc2ncc(C(=O)Nc3c(C)cccc3Cl)s2)cc(N2CCN(CCO)CC2)n1 [dasatinib]
# Outline: as §1
# [2] = compound: Cc1ncc(-c2ccnc(Nc3ccc(S(C)(=O)=O)cc3)n2)n1C(C)C
# Outline: as §1
# [3] = compound: Cn1cc(-c2ccc3c(c2)CCN3C(=O)Cc2cccc(C(F)(F)F)c2)c2c(N)ncnc21
# Outline: as §1
# quisinostat = compound: Cn1cc(CNCC2CCN(c3ncc(C(=O)NO)cn3)CC2)c2ccccc21 [quisinostat]
# Outline: as §1
# tipifarnib = compound: Cn1cncc1[C@@](N)(c1ccc(Cl)cc1)c1ccc2c(c1)c(-c1cccc(Cl)c1)cc(=O)n2C [tipifarnib]
# Outline: as §1
# [4] = compound: NC(=O)Nc1cc(-c2cccc(F)c2)sc1C(=O)N[C@H]1CCCNC1
# Outline: as §1
# [5] = compound: NC(=O)c1cnc(N[C@@H]2CCCC[C@@H]2N)nc1Nc1cccc(-n2nccn2)c1
# Outline: as §1
# [6] = compound: NC1(c2ccc(-c3nc4ccn5c(=O)[nH]nc5c4cc3-c3ccccc3)cc2)CCC1
# Outline: as §1
# [7] = compound: NCC(=O)Nc1ccc(-n2nc(C(F)(F)F)cc2-c2ccc3c(ccc4ccccc43)c2)cc1
# Outline: as §1
# vorinostat = compound: O=C(CCCCCCC(=O)Nc1ccccc1)NO [vorinostat]
# Outline: as §1
# silmitasertib = compound: O=C(O)c1ccc2c(c1)nc(Nc1cccc(Cl)c1)c1ccncc12 [silmitasertib]
# Outline: as §1
# [8] = compound: O=C1NC(=O)C(c2cnc3ccccn23)=C1c1cn2c3c(cc(F)cc13)CN(C(=O)N1CCCCC1)CC2
# Outline: as §1
# entospletinib = compound: c1cn2cc(-c3ccc4cn[nH]c4c3)nc(Nc3ccc(N4CCOCC4)cc3)c2n1 [entospletinib]
# Outline: as §1
# UniProt Q9BTD8, sequence (Q9BTD8 whole entry, looked up): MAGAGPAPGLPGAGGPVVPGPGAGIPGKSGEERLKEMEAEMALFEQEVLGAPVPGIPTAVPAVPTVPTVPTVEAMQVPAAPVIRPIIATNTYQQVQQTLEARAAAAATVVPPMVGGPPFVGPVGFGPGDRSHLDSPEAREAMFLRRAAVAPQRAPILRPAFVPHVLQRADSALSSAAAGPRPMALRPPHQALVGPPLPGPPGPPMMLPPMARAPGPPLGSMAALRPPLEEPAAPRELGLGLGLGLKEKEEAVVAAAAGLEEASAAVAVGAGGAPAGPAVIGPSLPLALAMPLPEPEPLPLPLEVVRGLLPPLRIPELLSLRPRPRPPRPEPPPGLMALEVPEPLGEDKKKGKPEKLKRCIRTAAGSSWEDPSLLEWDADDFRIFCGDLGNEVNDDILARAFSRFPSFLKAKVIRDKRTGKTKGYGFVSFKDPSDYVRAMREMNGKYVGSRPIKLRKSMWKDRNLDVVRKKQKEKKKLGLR
# UniProt Q16576, sequence (Q16576 whole entry, looked up): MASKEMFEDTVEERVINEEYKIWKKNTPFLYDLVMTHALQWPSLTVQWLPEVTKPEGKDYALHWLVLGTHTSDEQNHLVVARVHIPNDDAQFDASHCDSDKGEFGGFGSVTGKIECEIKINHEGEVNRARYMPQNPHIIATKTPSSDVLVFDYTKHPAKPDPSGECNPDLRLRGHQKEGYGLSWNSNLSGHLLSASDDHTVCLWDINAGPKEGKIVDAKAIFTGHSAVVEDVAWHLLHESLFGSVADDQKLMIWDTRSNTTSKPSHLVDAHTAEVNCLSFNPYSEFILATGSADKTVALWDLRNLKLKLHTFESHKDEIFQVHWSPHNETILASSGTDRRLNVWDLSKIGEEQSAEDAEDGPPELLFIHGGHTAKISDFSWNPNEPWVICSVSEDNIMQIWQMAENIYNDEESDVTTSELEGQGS
# UniProt Q15418, sequence (Q15418 whole entry, looked up): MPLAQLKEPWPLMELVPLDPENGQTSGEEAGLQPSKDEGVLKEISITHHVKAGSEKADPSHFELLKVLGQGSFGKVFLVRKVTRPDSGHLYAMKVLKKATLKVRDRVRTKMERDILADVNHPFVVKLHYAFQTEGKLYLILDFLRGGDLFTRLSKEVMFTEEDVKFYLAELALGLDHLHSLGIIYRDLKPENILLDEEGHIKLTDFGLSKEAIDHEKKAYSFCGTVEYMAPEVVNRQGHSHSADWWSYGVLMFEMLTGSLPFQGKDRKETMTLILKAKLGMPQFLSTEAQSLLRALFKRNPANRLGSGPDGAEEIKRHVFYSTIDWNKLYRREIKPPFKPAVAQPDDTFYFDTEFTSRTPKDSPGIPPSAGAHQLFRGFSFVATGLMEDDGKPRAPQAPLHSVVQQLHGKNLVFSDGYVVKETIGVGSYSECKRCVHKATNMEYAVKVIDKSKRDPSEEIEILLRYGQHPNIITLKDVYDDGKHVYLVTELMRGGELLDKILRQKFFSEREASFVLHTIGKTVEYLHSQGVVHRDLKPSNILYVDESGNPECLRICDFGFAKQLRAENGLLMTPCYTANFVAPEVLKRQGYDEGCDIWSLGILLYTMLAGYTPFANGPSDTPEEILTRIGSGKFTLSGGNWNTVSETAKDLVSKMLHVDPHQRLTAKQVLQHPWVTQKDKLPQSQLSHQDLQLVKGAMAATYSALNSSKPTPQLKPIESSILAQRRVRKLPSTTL
# UniProt P52756, sequence (P52756 whole entry, looked up): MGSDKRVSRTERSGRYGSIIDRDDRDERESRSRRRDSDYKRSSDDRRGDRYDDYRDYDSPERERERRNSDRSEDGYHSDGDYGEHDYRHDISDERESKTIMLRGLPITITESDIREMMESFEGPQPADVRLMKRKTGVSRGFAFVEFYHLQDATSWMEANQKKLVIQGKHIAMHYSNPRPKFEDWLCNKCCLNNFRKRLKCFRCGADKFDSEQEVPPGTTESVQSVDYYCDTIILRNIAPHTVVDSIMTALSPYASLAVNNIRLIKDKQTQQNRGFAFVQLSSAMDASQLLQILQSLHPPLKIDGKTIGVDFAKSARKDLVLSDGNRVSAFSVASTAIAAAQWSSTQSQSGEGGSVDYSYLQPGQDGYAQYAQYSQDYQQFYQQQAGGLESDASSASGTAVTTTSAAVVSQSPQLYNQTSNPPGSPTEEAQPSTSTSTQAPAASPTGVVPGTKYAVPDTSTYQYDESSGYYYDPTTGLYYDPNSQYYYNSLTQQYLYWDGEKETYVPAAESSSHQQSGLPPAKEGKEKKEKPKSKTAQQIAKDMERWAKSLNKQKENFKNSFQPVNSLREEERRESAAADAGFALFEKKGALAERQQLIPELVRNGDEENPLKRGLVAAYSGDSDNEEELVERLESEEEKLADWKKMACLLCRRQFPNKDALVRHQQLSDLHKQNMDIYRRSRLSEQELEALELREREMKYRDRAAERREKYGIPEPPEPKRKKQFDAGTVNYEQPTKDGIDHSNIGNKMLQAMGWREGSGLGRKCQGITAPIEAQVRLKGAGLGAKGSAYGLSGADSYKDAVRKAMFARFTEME
# UniProt Q86X10, sequence (Q86X10 whole entry, looked up): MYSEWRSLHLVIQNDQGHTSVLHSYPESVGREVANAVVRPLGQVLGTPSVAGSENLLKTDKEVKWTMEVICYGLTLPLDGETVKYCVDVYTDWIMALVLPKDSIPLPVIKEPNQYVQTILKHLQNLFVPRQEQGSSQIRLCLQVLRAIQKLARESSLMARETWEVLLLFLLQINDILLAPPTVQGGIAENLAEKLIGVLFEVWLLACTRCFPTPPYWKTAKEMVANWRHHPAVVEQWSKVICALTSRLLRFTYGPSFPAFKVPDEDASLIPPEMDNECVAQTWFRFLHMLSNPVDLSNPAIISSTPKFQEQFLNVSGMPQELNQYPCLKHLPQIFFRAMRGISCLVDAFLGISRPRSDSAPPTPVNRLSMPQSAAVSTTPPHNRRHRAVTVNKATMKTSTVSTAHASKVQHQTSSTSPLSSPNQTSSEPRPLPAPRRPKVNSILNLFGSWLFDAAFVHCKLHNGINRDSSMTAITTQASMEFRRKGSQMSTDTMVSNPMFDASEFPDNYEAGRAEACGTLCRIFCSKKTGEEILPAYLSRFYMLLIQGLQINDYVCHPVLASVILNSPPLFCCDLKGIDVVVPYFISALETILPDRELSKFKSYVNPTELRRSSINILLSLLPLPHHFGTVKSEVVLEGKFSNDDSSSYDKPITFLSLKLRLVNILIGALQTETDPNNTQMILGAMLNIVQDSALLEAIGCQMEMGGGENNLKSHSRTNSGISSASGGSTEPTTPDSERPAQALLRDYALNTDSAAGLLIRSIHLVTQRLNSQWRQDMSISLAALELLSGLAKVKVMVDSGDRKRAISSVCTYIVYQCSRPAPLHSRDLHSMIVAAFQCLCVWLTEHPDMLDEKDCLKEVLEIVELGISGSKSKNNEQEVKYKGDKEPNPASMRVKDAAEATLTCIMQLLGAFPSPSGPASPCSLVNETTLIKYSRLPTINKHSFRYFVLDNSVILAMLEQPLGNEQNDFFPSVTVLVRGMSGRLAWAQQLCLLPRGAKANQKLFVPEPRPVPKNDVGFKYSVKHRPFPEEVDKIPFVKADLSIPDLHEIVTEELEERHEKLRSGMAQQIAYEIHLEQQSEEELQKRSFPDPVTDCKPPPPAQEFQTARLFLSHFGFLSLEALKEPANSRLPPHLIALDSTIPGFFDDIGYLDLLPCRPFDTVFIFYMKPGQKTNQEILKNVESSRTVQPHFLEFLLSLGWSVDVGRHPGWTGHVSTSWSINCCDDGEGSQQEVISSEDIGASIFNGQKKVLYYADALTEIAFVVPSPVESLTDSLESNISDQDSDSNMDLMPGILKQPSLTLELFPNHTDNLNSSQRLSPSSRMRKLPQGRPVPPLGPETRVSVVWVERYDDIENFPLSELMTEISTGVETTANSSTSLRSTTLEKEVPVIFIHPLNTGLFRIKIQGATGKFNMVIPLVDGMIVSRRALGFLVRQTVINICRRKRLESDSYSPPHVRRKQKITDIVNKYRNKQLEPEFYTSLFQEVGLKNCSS
# UniProt Q6NUQ1, sequence (Q6NUQ1 whole entry, looked up): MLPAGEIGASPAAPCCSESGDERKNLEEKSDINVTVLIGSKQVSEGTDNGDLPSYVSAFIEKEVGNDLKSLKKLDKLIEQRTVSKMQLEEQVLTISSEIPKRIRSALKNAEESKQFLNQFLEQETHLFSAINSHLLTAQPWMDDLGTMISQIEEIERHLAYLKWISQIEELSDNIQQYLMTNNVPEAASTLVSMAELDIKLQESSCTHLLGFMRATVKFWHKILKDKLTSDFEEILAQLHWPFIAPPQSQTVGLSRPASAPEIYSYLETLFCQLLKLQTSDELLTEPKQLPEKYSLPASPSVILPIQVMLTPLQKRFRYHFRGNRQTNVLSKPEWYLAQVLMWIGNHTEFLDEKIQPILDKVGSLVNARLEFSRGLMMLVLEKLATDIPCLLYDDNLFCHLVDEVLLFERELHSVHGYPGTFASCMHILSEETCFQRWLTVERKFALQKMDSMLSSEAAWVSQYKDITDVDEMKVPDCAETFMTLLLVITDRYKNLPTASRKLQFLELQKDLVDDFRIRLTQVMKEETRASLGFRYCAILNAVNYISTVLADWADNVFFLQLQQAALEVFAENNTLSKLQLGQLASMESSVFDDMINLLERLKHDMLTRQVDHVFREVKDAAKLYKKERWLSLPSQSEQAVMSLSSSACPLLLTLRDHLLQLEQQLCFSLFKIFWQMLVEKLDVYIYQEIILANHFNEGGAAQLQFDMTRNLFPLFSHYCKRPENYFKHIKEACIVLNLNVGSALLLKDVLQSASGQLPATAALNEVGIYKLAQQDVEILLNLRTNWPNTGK
Target,log2 fold change (nilotinib),log2 fold change [1],log2 fold change (dasatinib),log2 fold change [2],log2 fold change [3],log2 fold change (quisinostat),log2 fold change (tipifarnib),log2 fold change [4],log2 fold change [5],log2 fold change [6],log2 fold change [7],log2 fold change (vorinostat),log2 fold change (silmitasertib),log2 fold change [8],log2 fold change (entospletinib)
RPS6KA5 (UniProt O75582),-0.037,0.004,-0.006,-0.079,0.065,0.062,0.042,0.073,-0.086,-0.127,-0.025,-0.189,0.034,-0.303,-0.007
RINT1 (UniProt Q6NUQ1),0.043,0.075,-0.115,0.028,0.012,-0.029,-0.044,0.071,0.001,-0.014,0.078,-0.321 (active),0.038,0.034,-0.089
RALGAPB (UniProt Q86X10),-0.022,0.029,-0.026,0.026,0.015,-0.048,-0.021,0.053,-0.019,-0.044,0.004,-0.299 (active),0.017,-0.017,-0.029
RXRA (UniProt P19793),0.164,-0.053,-0.112,0.119,-0.024,-0.028,0.011,0.027,0.024,-0.014,,-0.154,0.07,-0.08,
SAMHD1 (UniProt Q9Y3Z3),-0.006,0.008,-0.026,0.013,0.066,-0.02,0.03,0.054,0.046,0.004,-0.012,-0.352 (active),-0.002,0.032,0.031
RCOR3 isoform 3 (UniProt Q9P2K3),-0.016,-0.028,-0.052,0.038,0.01,0.022,0.011,0.03,0.029,0.014,-0.044,-0.206,-0.002,-0.01,0.034
RBM42 (UniProt Q9BTD8),0.102,-0.039,-0.021,0.009,-0.039,-0.033,0.073,-0.022,-0.049,0.004,0.19,-0.04,-0.031,0.018,-0.058
RASA3 (UniProt Q14644),0.065,-0.014,-0.144,0.039,0.109,0.062,0.009,0.011,0.012,0.089,-0.022,-0.361 (active),-0.08,-0.015,0.017
RBBP7 isoform 2 (UniProt Q16576),0.013,-0.019,-0.005,-0.035,0.016,-0.051,0.047,0.01,-0.025,0.035,-0.043,0.03,-0.012,-0.068,0.024
RBM5 (UniProt P52756),0.146,-0.085,0.073,0.028,-0.003,0.027,-0.015,0.009,0.114,0.185,0.036,-0.427 (active),0.072,-0.056,0.023
RDH10 (UniProt Q8IZV5),-0.004,0.011,0.132,0.026,-0.022,0.05,0.042,-0.002,-0.084,0.073,-0.038,-0.007,0.006,-0.042,0.162
RANBP2 (UniProt P49792),-0.018,0.001,-0.059,0.006,0.021,-0.05,-0.055,0.046,0.007,-0.003,-0.01,-0.343 (active),-0.004,0.001,-0.006
RPS6KA1 (UniProt Q15418),-0.037,0.204,-0.113,0.078,0.031,-0.045,0.002,0.256,0.093,-0.028,0.014,-0.157,0.553 (active),0.123,-0.038
RNPC3 (UniProt Q96LT9),-0.104,0.069,0.042,0.01,-0.061,-0.071,-0.075,-0.063,-0.056,0.06,,-0.488 (active),0.145,0.036,
